Test [1] concerns Human papillomavirus type 1a protein E7 (residues 44-93). Description: small molecules binding HPV E7 44-93 – biochemical, small-molecule microarray, residues 44-93, 635 nm fluorescence, primary screen (AID 1108).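 Note: E7 fragment applied at 1 µg/mL in TBST for 1 h at 4 C; score combines spot fluorescence with its signal to noise ratio.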 As to conditions: fluorescence 635 nm, higher = more signal.
A short description of test [2]: hepatitis C replication reporter changes, two-sided – Huh7 cells, luciferase reporter, HCV replication inhibitor project, primary screen (AID 1109).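 Note: huh7 hepatoma cells harbouring a luciferase neomycin HCV replicon reporter; luciferase luminescence as measure of HCV replicon replication; test concentration not given here.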 Conditions: Huh7 HCV replicon luciferase reporter, 48 h; higher = more signal. On the technique in general: Reporter assays use an easily measured gene product as a stand-in for the process of interest.
Test [3] concerns the target Left-right determination factor 2 (Homo sapiens) (UniProt O00292). Description: small molecules binding LEFTY2 protein – biochemical, small-molecule microarray, 635 nm fluorescence scan, primary screen (AID 1110). Conditions: higher = more signal.
The target in test [4] is Calmodulin-1 (Homo sapiens) (UniProt P0DP23). Description: small molecules binding calmodulin-1 with EGTA – biochemical, small-molecule microarray, Cy5-labelled CALM1, profiling panel (AID 1111).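 Note: labelled calmodulin applied in Tris saline Tween buffer holding calcium plus EGTA and DTT.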 Conditions: Cy5-CALM1 binding fluorescence, higher = more signal.
The target is the same in test [5]. Description: small molecules binding Ca-loaded calmodulin-1 – biochemical, small-molecule microarray, Cy5-labelled CALM1, plus calcium, artefact control for SMM control-protein annotation, profiling panel (AID 1112).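 Note: score merges spot fluorescence with signal to noise from triplicate slides.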 Conditions: Cy5-CALM1 binding fluorescence, higher = more signal.
Test [6] can be described thus: probe aWnt5a binding to arrayed compounds – biochemical, biotinylated probe, 635/667 nm fluorescence, primary screen (AID 1113).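 Note: score merges 667 nm fluorescence intensity with signal-to-noise per printed feature.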 As to conditions: small-molecule microarray, higher = more signal.
A short description of test [7]: probe aShh binding to arrayed compounds – biochemical, biotinylated probe, 635/667 nm fluorescence, primary screen (AID 1114).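 Note: probe is biotin-labelled aShh protein from a stem cell growth factor screen; measures binding of labelled protein to compounds printed on the slide; score merges feature fluorescence at 667 nm with signal-to-noise.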 Conditions: small-molecule microarray, higher = more signal.
Test [8] is described as follows: probe aNog binding to arrayed compounds – biochemical, biotinylated probe, 635/667 nm fluorescence, primary screen (AID 1115).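 Note: probe is biotinylated aNog protein used at 0.15 µg/mL for 1 h at 4 C; z-score combines 667 nm fluorescence of each spot with its signal to noise.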 Conditions: small-molecule microarray, higher = more signal.
For test [9], the target named is Torsin-1A-interacting protein 1 (Homo sapiens) (UniProt Q5JTV8). Description: compound microarray binding of lysate hLAP1 – cell lysate, small-molecule microarray, COS7 lysate, 635/667 nm fluorescence, primary screen (AID 1116). As to conditions: 635 nm fluorescence, higher = more signal.
Chain of Torsin-1A-interacting protein 1 (Homo sapiens) (Q5JTV8 whole entry, looked up): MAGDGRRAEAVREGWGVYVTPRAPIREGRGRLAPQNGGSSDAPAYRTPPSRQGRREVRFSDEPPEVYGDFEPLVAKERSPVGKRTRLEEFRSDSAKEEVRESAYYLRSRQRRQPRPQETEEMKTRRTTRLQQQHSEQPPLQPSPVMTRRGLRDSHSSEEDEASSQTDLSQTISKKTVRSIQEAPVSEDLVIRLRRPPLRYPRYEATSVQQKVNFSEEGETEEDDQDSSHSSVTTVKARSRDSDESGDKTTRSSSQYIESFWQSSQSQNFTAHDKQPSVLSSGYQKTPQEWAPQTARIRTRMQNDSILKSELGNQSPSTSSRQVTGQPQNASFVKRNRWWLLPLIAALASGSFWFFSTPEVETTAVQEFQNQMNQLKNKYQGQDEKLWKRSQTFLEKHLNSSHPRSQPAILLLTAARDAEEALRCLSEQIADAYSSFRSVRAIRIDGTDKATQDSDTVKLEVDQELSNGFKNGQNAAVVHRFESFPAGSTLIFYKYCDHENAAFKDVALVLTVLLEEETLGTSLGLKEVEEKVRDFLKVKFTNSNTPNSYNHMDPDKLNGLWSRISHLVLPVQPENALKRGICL
Test [10] concerns the target Alpha-bungarotoxin (Bungarus multicinctus) (UniProt P60615). Description: compounds binding labelled alpha-BTX control protein – biochemical, small-molecule microarray, Alexa647 label, 635/667 nm fluorescence, artefact control for SMM control protein annotation, profiling panel (AID 1117). As to conditions: alpha-BTX-A647 binding fluorescence, higher = more signal.

The record followed here is PubChem BioAssay.

Molecules are shown by their SMILES.

Chain of Left-right determination factor 2 (Homo sapiens) (O00292 whole entry, looked up): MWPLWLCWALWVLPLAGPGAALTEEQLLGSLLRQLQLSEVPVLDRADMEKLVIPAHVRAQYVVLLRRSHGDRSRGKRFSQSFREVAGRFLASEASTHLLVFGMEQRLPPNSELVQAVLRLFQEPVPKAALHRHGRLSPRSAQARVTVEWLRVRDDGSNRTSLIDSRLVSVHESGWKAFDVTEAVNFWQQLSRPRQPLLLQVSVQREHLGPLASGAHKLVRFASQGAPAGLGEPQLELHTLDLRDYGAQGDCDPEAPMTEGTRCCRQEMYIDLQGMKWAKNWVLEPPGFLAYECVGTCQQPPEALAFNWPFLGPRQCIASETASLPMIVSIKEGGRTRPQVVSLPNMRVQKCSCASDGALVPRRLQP
Chain of Alpha-bungarotoxin (Bungarus multicinctus) (P60615 whole entry, looked up): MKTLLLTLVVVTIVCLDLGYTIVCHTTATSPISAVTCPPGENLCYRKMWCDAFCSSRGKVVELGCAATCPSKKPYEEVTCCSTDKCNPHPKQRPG

Take `CSCC[C@@H]1NC(=O)CC=C[C@@H](C)COC(=O)[C@@H](C)COC1=O`: the composite z-score in test [1] is -2.17; in test [3] it was 0.294; in test [4] it was -1.31; in test [5], -1.61; in test [6] it was -0.197; in test [7], -0.366. Besides, the composite z-score was -0.15 in test [8], 0.574 in test [9] and -2.23 in test [10]. The molecule also returned a z-score in [2] of 0.371.

Turning to `CC(=O)Nc1ccc([C@@H]2N[C@H](C(=O)O)CC[C@H]2C)cc1`, the composite z-score was -0.0931 in test [1]; 0.523 in test [3]; -0.105 in test [4]; -0.635 in [5]; -0.0203 in [6]; -0.226 in [7]. Also, the composite z-score was -0.213 in test [8], 0.14 in [9] and 0.273 in test [10]. In test [2], this molecule displayed a z-score of 1.1.

For `CCOC(=O)CCN1C(=O)[C@H]2[C@H]3[C@H](O)[C@H](O)CC(=NOCc4ccccc4)[C@H]3CC[C@H]2C1=O`, the composite z-score was -0.207 in test [1]; 0.389 in [3]; -0.205 in test [4]; -0.329 in test [5]; -0.174 in [6]; -0.0977 in [7]. Also, the composite z-score in [8] was -0.0312; in test [9] it was 0.0908; in test [10] it was 0.857. For the same molecule, the z-score in test [2] is 0.676.

Take `CCOC(=O)[C@H](Cc1ccccc1)NC(=O)CCC1CC(OC(=O)NCc2cccc3ccccc23)CC2(CCCC(COC(=O)NCC(c3ccccc3)c3ccccc3)O2)O1` (stereo not given in full): the composite z-score in [1] was 0.313; in test [3] it was 0.567; in test [4], -0.328; in test [5], -0.43; in test [6], -0.096; in test [7], -0.2. Besides, the composite z-score in [8] is -0.187; in test [9] it was 0.18; in test [10] it was -0.0602. In test [2], this molecule had a z-score of -1.46.

Take `CCOC(=O)[C@H](CC(C)C)NC(=O)CCC1CC(OC(=O)NCCc2ccc(F)cc2)CC2(CCCC(COC(=O)NCC3CCCCC3)O2)O1` (stereo not given in full): the composite z-score was 0.723 in test [1]; 0.351 in [3]; 0.255 in test [4]; -0.622 in [5]; -0.19 in [6]; -0.0362 in test [7]. The results for the composite z-score in test [8], in test [9] and in test [10] were -0.45, 0.627 and 0.596, respectively. This molecule also returned a z-score in test [2] of -1.11.

Take `C[C@@H]1CC[C@H]2C(=O)O[C@@H](COc3ccc(C(C)(C)C)cc3)CN2[C@@H]1c1ccc(Br)cc1`: the composite z-score in test [1] is -0.631; in [3], -0.403; in [4], -0.121; in test [5], 0.578; in test [6], -0.179; in [7] it was -0.289. Also, the values for the composite z-score in [8], in test [9] and in test [10] were 0.105, -0.319 and 0, respectively. In test [2], this molecule showed a z-score of -0.0485.

With `COC(=O)CC=C[C@H](C)[C@@H](OCc1cccc(Br)c1)[C@@H](C)[C@H](OC)C1CCCCC1`, the composite z-score in test [1] was -0.835; in test [3] it was 0.388; in test [4], -0.893; in test [5], -1.07; in test [6] it was -0.0944; in [7], -0.282. The composite z-score in test [8] is -0.449; in test [9], -0.343; in test [10], -0.308. The same molecule returned a z-score in test [2] of -0.291.

For `COC(=O)[C@@H]1CC[C@H](C)[C@@H](c2ccc(C)cc2)N1C(=O)c1ccc(C=NOC[C@@H](C)[C@H](OCc2ccccc2)C(C)C)cc1`, the composite z-score in [1] was 1.09; in [3], 0.583; in test [4], -0.0027; in [5] it was -0.607; in [6], -0.0276; in test [7], -0.0553. The values for the composite z-score in test [8], in test [9] and in test [10] were -0.302, 1.27 and 1.25, respectively. Moreover, the z-score in [2] is -0.989.

Turning to `COc1ccc(O[C@H]2C=C[C@@H](c3ccccc3)O[C@@H]2COC(=O)CCC(C)=NO[C@@H]2O[C@H](COC(C)=O)[C@@H](OC(C)=O)[C@H](OC(C)=O)[C@H]2OC(C)=O)cc1`, the composite z-score in test [1] is 1.29; in test [3], 0.511; in test [4], -0.126; in test [5] it was -0.643; in test [6], -0.0944; in [7], -0.206. Further, the composite z-score in test [8] is -0.53; in [9], 0.38; in test [10], 0.731. The same molecule gave a z-score in test [2] of -1.88.

Take `COc1ccc(O[C@H]2C=C[C@@H](c3ccccc3)O[C@@H]2CON=C(C)CCC(=O)OC[C@H]2O[C@H](c3ccccc3)C=C[C@@H]2Oc2ccc(OC)cc2)cc1`: the composite z-score was -1.52 in [1]; -1.08 in test [3]; -0.63 in test [4]; -0.702 in [5]; -0.176 in test [6]; -0.276 in test [7]. Also, the composite z-score was 0.646 in test [8], -1.17 in [9] and -0.792 in test [10]. This molecule also displayed a z-score in test [2] of -1.15.

With `CC(C)=CCCC(C)=CCON=C1C[C@@H](O)[C@@H](O)[C@@H]2[C@@H]3C(=O)N(c4ccc(F)cc4F)C(=O)[C@@H]3CC[C@@H]12`, the composite z-score in test [1] was 0.15; in test [3], 0.821; in [4] it was -0.343; in [5] it was 0.0144; in test [6] it was -0.169; in test [7], -0.0553. Moreover, the composite z-score is -0.374 in [8], 1 in [9] and 0.703 in test [10]. This molecule came in with a z-score in test [2] of -1.08.

On to `CC(=O)OC[C@H]1O[C@H](CC=NO[C@H](C)c2cn([C@H](CO)Cc3ccccc3)nn2)C=C[C@@H]1OC(C)=O`, for which the composite z-score in test [1] is 1.16; in test [3], 0.852; in test [4], 0.081; in test [5], -0.367; in test [6], -0.0231; in test [7] it was -0.0553. For the same molecule, the composite z-score in test [8] came out at 0.223; in test [9], 0.213; in test [10], 1.27. Besides, the z-score in [2] was -0.355.

Consider `Cc1ccc(S(=O)(=O)OC[C@H]2CN3[C@H](c4ccc(Br)cc4)[C@@H](C)CC[C@H]3C(=O)O2)cc1`, for which the composite z-score in test [1] was 0.226; in test [3], 0.119; in test [4], 0.946; in test [5] it was -0.265; in test [6] it was -0.0462; in test [7], 0.0141. Moreover, the figures for the composite z-score in test [8], in [9] and in test [10] were -0.12, 0.0859 and 0.934, respectively. The molecule also displayed a z-score in test [2] of -1.02.

For `COc1cccc([C@H]2Oc3ccc(OC)cc3C(=NOC[C@@H](O)COCc3ccco3)[C@@H]2O)c1`, the composite z-score in [1] was -0.593; in [3], -0.159; in test [4] it was -2.33; in test [5], -2.08; in [6], -0.278; in [7], -0.372. The composite z-score was -0.539 in [8], -0.889 in test [9] and -0.799 in test [10]. In [2], this molecule gave a z-score of -1.04.

With `CCCNC(=O)OC[C@H]1O[C@H](CCON=C(C)C)C=C[C@@H]1Oc1ccc(OC)cc1`, the composite z-score in [1] is -0.599; in test [3], -0.143; in test [4] it was 0.608; in test [5], 0.304; in test [6], -0.0887; in test [7], -0.282. Moreover, the composite z-score in test [8] is -0.0927; in test [9], 0.587; in test [10] it was -0.132. The same molecule returned a z-score in test [2] of -1.12.

Take `CCOC(=O)[C@H](Cc1ccccc1)NC(=O)CCC1CC(OC(=O)NCCc2ccc(F)cc2)CC2(CCCC(COC(=O)NCCOC)O2)O1` (stereo not given in full): the composite z-score was 1.4 in test [1]; 0.529 in [3]; 0.276 in [4]; -0.109 in test [5]; -0.116 in test [6]; 0.131 in [7]. In addition, the composite z-score in test [8] was found to be 0.0853; in test [9], 0.979; in test [10], 0.574. Moreover, in [2], the z-score is 0.686.

`CC(=O)O[C@H]1C2=CO[C@H](C)[C@H]3[C@H]4C5=C([C@H](O)[C@H]6O[C@H]6C5=O)[C@H](OC4C)[C@@]23C(=O)[C@@H]2O[C@@H]21` (stereo not given in full): the composite z-score was -0.361 in [1]; 0.384 in [3]; -0.935 in test [4]; -0.994 in test [5]; 0.0108 in test [6]; 0.0804 in test [7]. The composite z-score in test [8] is 0.262; in test [9], 0.963; in test [10] it was -1.03. Further, in [2], the z-score is -4.68.
